Laboratory results: PubChem BioAssay (EPA / NIEHS)
Active and inactive are the calls of the source. How the source made its calls: active means hit-call score of the fitted dose curve at least 0.9, where 1 is the maximum; inactive means score below 0.9.

Legend:
[1] = BSK_3C_Vis: BioMAP Diversity Plus: 3C Assay for Morphology Visualization (AID 2283025); details: primary human endothelial cells (HUVEC);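 further: fitted both ways so gain or loss versus DMSO counts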;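 on AC50: light microscopy image of cell morphology used as background control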
In short: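 Human umbilical vein endothelial cell morphology was inspected by light microscopy 24 h after chemical dosing; scored bidirectionally relative to DMSO.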

[2] = read-out: Pselectin, SELP (gene 6403); experiment: BSK_4H_Pselectin: BioMAP Diversity Plus: 4H Assay for Pselectin Biomarker Activity (AID 2283026); details: primary human endothelial cells (HUVEC); actives raise or lower the signal
In short: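 Primary human umbilical vein endothelial cells were treated 24 h, and cell-surface P-selectin was then quantified by ELISA. Bidirectional fit versus DMSO; cytotoxicity checked in parallel cultures by SRB total-protein staining.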

[3] = BSK_4H_SRB: Viability Assessment in the BioMAP Diversity Plus: 4H Assay (AID 2283027); details: primary human endothelial cells (HUVEC);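 on AC50: curves fitted both ways versus DMSO so AC50 may be loss or gain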
In short: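 Human umbilical vein endothelial cells, 24 h after chemical dosing; total protein measured by 0.1% sulforhodamine B staining after 10% TCA fixation, read at 560 nm. Bidirectional fitting against DMSO.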

[4] = BSK_BE3C_SRB: Viability Assessment in the BioMAP Diversity Plus: BE3C Assay (AID 2283028); details: primary human bronchial epithelial cells;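 on AC50: fitted both ways so AC50 may mark signal gain or loss versus DMSO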
In short: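 Overt cytotoxicity was assessed as total protein in confluent human primary bronchial epithelial cultures 24 h after chemical addition, using 0.1% sulforhodamine B staining read at 560 nm.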

[5] = read-out: Thrombomodulin, THBD (gene 7056); experiment: BSK_3C_Thrombomodulin: BioMAP Diversity Plus: 3C Assay for Thrombomodulin Biomarker Activity (AID 2283029); details: primary human endothelial cells (HUVEC); actives raise or lower the signal
In short: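 Human umbilical vein endothelial cells were exposed to chemicals for 24 h; cell-surface thrombomodulin quantified by ELISA, with bidirectional fitting against DMSO baseline.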

[6] = read-out: Urokinase-type plasminogen activator receptor (uPAR), PLAUR (gene 5329); experiment: BSK_4H_uPAR: BioMAP Diversity Plus: 4H Assay for Urokinase-type plasminogen activator receptor (uPAR) Biomarker Activity (AID 2283030); details: primary human endothelial cells (HUVEC); actives raise or lower the signal
In short: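 Chemicals are dosed onto human vascular endothelial primary cells (umbilical vein). After 24 h, uPAR is read by ELISA. Gain or loss of signal is fitted relative to DMSO.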

[7] = read-out: Vascular endothelial growth factor receptor 2 (Homo sapiens) (UniProt P35968); experiment: BSK_4H_VEGFRII: BioMAP Diversity Plus: 4H Assay for Vascular endothelial growth factor receptor 2 (VEGFR2) Biomarker Activity (AID 2283031); details: primary human endothelial cells (HUVEC); actives raise or lower the signal;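 on AC50: cell-surface VEGFR2 protein level quantified by ELISA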
In short: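 VEGFRII levels on human vascular endothelial primary cells were determined by ELISA at 24 hours post-dosing, with gain- or loss-of-signal fitted against DMSO controls.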

[8] = read-out: Human Leukocyte Antigen - DR isotype (HLADR), HLA-DRA (gene 3122); experiment: BSK_BE3C_HLADR: BioMAP Diversity Plus: BE3C Assay for Human Leukocyte Antigen - DR isotype (HLADR) Biomarker Activity (AID 2283032); details: primary human bronchial epithelial cells; actives raise or lower the signal
In short: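 Human primary bronchial epithelial cells (BE3C system) exposed to compound for 24 hours; cell-surface HLA-DR measured by ELISA, fitted bidirectionally relative to DMSO. Total protein by SRB in parallel cultures tracked cytotoxicity.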

[9] = read-out: Vascular cell adhesion molecule 1 (VCAM1), VCAM1 (gene 7412); experiment: BSK_4H_VCAM1: BioMAP Diversity Plus: 4H Assay for Vascular cell adhesion molecule 1 (VCAM1) Biomarker Activity (AID 2283033); details: primary human endothelial cells (HUVEC); actives raise or lower the signal
In short: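 Primary human umbilical vein endothelial cells, 4H stimulation system, treated for 24 h; cell-surface VCAM-1 quantified by ELISA. Bidirectional fitting against DMSO; cytotoxicity tracked by SRB total-protein staining in parallel cultures.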

[10] = read-out: Interferon-gamma inducible Protein 10 (IP10), CXCL10 (gene 3627); experiment: BSK_BE3C_IP10: BioMAP Diversity Plus: BE3C Assay for Interferon-gamma inducible Protein 10 (IP10) Biomarker Activity (AID 2283034); details: primary human bronchial epithelial cells; actives raise or lower the signal
In short: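 Primary human bronchial epithelial cells, with IP-10 measured by ELISA 24 hours after chemical dosing. Bidirectional fit against DMSO; cytotoxicity checked by SRB total protein staining in parallel cultures.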

[11] = read-out: Monokine induced gamma interferon (MIG), CXCL9 (gene 4283); experiment: BSK_BE3C_MIG: BioMAP Diversity Plus: BE3C Assay for Monokine induced gamma interferon (MIG) Biomarker Activity (AID 2283035); details: primary human bronchial epithelial cells; actives raise or lower the signal
In short: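 Primary human bronchial epithelial cells treated for 24 h; MIG levels measured by ELISA, fitted bidirectionally versus DMSO. Parallel SRB total-protein staining assessed cytotoxicity.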

[12] = read-out: Transforming growth factor beta 1 (TGFb1), TGFB1 (gene 7040); experiment: BSK_BE3C_TGFb1: BioMAP Diversity Plus: BE3C Assay for Transforming growth factor beta 1 (TGFb1) Biomarker Activity (AID 2283036); details: primary human bronchial epithelial cells; actives raise or lower the signal
In short: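 Primary human bronchial epithelial cells dosed with chemical; TGF-b1 measured by ELISA 24 h after dosing. Bidirectional curve fitting against DMSO negative control; SRB total-protein staining in parallel cultures gauged cytotoxicity.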

[13] = read-out: urokinase plasminogen activator (uPA), PLAU (gene 5328); experiment: BSK_BE3C_uPA: BioMAP Diversity Plus: BE3C Assay for urokinase plasminogen activator (uPA) Biomarker Activity (AID 2283038); details: primary human bronchial epithelial cells; actives raise or lower the signal
In short: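 Measured by ELISA: uPA from human primary bronchial epithelial cells 24 h after chemical treatment. Values derive from bidirectional curve fitting with DMSO serving as negative control. Total protein by SRB staining in parallel wells flagged overt cytotoxicity.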

[14] = read-out: Urokinase-type plasminogen activator receptor (uPAR), PLAUR (gene 5329); experiment: BSK_BE3C_uPAR: BioMAP Diversity Plus: BE3C Assay for Urokinase-type plasminogen activator receptor (uPAR) Biomarker Activity (AID 2283039); details: primary human bronchial epithelial cells; actives raise or lower the signal
In short: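 Primary human bronchial epithelial cells dosed for 24 h; uPAR quantified by ELISA with bidirectional fitting against DMSO. Overt cytotoxicity assessed in parallel cultures by SRB total-protein staining (0.1% SRB, 560 nm).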

[15] = read-out: Interleukin-6 (IL6), IL6 (gene 3569); experiment: BSK_CASM3C_IL6: BioMAP Diversity Plus: CASM3C Assay for Interleukin-6 (IL6) Biomarker Activity for (AID 2283040); details: primary human coronary artery smooth muscle cells; actives raise or lower the signal
[16] = read-out: Tissue plasminogen activator (tPA), PLAT (gene 5327); experiment: BSK_BE3C_tPA: BioMAP Diversity Plus: BE3C Assay for Tissue plasminogen activator (tPA) Biomarker Activity (AID 2283041); details: primary human bronchial epithelial cells; actives raise or lower the signal
In short: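 Primary human bronchial epithelial cells in the BE3C system, exposed to compound for 24 h. tPA was quantified by ELISA; DMSO served as baseline, with gain or loss of signal fitted. Cytotoxicity checked in parallel cultures by SRB total-protein staining.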

[17] = read-out: Interleukin-8 (IL8), CXCL8 (gene 3576); experiment: BSK_CASM3C_IL8: BioMAP Diversity Plus: CASM3C Assay for Interleukin-8 (IL8) Biomarker Activity (AID 2283042); details: primary human coronary artery smooth muscle cells; actives raise or lower the signal;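 further: IL-8 protein level quantified by ELISA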
[18] = read-out: Human Leukocyte Antigen - DR isotype (HLADR), HLA-DRA (gene 3122); experiment: BSK_CASM3C_HLADR: BioMAP Diversity Plus: CASM3C Assay for Human Leukocyte Antigen - DR isotype (HLADR) Biomarker Activity (AID 2283043); details: primary human coronary artery smooth muscle cells; actives raise or lower the signal;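 further: cell-surface HLA-DR protein level quantified by ELISA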
[19] = read-out: Macrophage colony-stimulating factor (MCSF), CSF1 (gene 1435); experiment: BSK_CASM3C_MCSF: BioMAP Diversity Plus: CASM3C Assay for Macrophage colony-stimulating factor (MCSF) Biomarker Activity (AID 2283044); details: primary human coronary artery smooth muscle cells; actives raise or lower the signal;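 further: M-CSF protein amount quantified by ELISA after 24 h exposure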
[20] = read-out: Plasminogen activator inhibitor-1 (PAI1), SERPINE1 (gene 5054); experiment: BSK_BE3C_PAI1: BioMAP Diversity Plus: BE3C Assay for Plasminogen activator inhibitor-1 (PAI1) Biomarker Activity (AID 2283037); details: primary human bronchial epithelial cells; actives raise or lower the signal
In short: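 Primary human bronchial epithelial cells (BE3C system) exposed 24 h; PAI-1 quantified by ELISA. Parallel sulforhodamine B staining of total protein flags cytotoxicity. Bidirectional fit versus DMSO.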

Measured: AC50

Oc1cc(Cl)c(Cl)cc1Cl
active: [1] 39 µM | [2] 25.6 µM | [3] 25.5 µM | [6] 27.4 µM | [7] 31 µM | [10] 32.2 µM | [13] 26.2 µM | [16] 12.9 µM
not listed: [20]
inactive: all other assays above

CCCCN(CCCC)C(=S)[S-].CCCCN(CCCC)C(=S)[S-].[Ni+2]
not listed: [7]
inactive: all other assays above

O=c1oc2ccccc2c(O)c1C(CC(O)c1ccc(-c2ccc(Br)cc2)cc1)c1ccccc1 (stereo not given)
inactive: [5]
active: [1] 12.6 µM | [3] 12.7 µM | [4] 5.05 µM | [6] 6.9 µM | [7] 5.2 µM | [8] 5.4 µM | [9] 13.9 µM | [10] 5.4 µM | [11] 10.5 µM | [12] 0.144 µM | [20] 0.915 µM | [13] 5.29 µM | [14] 5.34 µM | [15] 25 µM | [16] 0.837 µM | [17] 0.0413 µM | [18] 4.99 µM | [19] 16.3 µM

CN(C)C(=S)S
active: [8] 25.1 µM | [10] 28.7 µM | [11] 23.1 µM | [12] 20 µM | [13] 30.2 µM | [16] 9.34 µM
not listed: [7]
inactive: all other assays above

O=C(CCl)NCO
inactive: all assays above

C=CC(Cl)CCl (stereo not given)
inactive: all assays above

OC(Cc1ccccc1Cl)(Cn1[nH]cnc1=S)C1(Cl)CC1 (stereo not given)
inactive: [1] | [4] | [5] | [15] | [17] | [19]
active: [2] 20 µM | [3] 27.8 µM | [6] 20 µM | [7] 20 µM | [8] 20 µM | [9] 20 µM | [10] 15.8 µM | [11] 31.1 µM | [12] 8.86 µM | [20] 6.3 µM | [13] 20 µM | [14] 12.6 µM | [16] 20 µM | [18] 26.7 µM

O=S(=O)(C(Cl)(Cl)Cl)C(Cl)(Cl)Cl
active: [1] 4.25 µM | [2] 1.1 µM | [3] 0.932 µM | [4] 4.45 µM | [5] 10.1 µM | [6] 1.45 µM | [7] 0.327 µM | [8] 3.17 µM | [9] 1.43 µM | [10] 2.86 µM | [11] 7.75 µM | [12] 9.08 µM | [20] 3.87 µM | [13] 5.31 µM | [14] 7.21 µM | [15] 1.61 µM | [16] 4.81 µM | [17] 1.69 µM | [18] 1.31 µM | [19] 2.2 µM

O=C(O)C1(c2ccc3c(c2)OC[C@H](Cc2ccc(-c4ccccc4)cc2)[C@H]3O)CCCC1
active: [2] 27.1 µM | [3] 20 µM | [4] 26.2 µM | [8] 7.34 µM | [10] 5.91 µM | [11] 19.9 µM | [12] 13 µM | [20] 12.4 µM | [13] 13.8 µM | [14] 14.1 µM | [16] 4.2 µM | [18] 25 µM
inactive: [1] | [5] | [6] | [7] | [9] | [15] | [17] | [19]

Oc1cccc(-c2ccccc2)c1
active: [1] 38.9 µM | [3] 20 µM | [9] 36.9 µM
inactive: all other assays above

Cc1ccc(OP(=O)(Oc2ccc(C)cc2C)Oc2ccc(C)cc2C)c(C)c1
active: [20] 6.01 µM | [16] 3.86 µM | [19] 0.0882 µM
not listed: [2]
inactive: all other assays above
